About 13,000 (27%) of roughly 48,000 compounds showed an effect of 50% or more. The list shows a part of the results.
Test system: Wolbachia pipientis
Test: Anti-Wolbachia Cell-Based Screen
Assay type: functional
Design: scale not given: in the data most compounds retested in dose-response had high values
Conditions: 5 µM

| Structure (SMILES) | Percent Effect |
| --- | --- |
| Cc1nnc(NC(=O)NCCCN2CCC(C(N)=O)CC2)s1 | 105% |
| COc1cc(C#N)ccc1OC12CCCN(CC1)C2 (stereo not drawn) | 107.4% |
| NC(=O)C1CCN(C(=O)c2cccn2Cc2cccs2)C1 (stereo not drawn) | 92.97% |
| CNC(=O)CCc1cc(C)nc(C2CCN(C3CCCCC3)CC2)c1 | 132.7% |
| Cc1cnc(C(=O)N(CCN(C)C)Cc2ccc(Cl)cc2)cn1 | 18.7% |
| COc1ccc(CN2C[C@@H]3COC[C@H](N4CCN(C)CC4)[C@@H]3C2)cc1.O=C(O)C(F)(F)F.O=C(O)C(F)(F)F.O=C(O)C(F)(F)F | -28.1% |
| Cc1nn(C)c(Cl)c1C1CCCN1C(=O)c1ccc2c(c1)OCO2 (stereo not drawn) | 4.266% |
| CC(=O)N1CCCC1C(=O)NCCOc1cccc(F)c1 (stereo not drawn) | 92.85% |
| Cc1ncsc1-c1cc(C(=O)NCCO)ccn1 | 109.9% |
| Cc1noc(C)c1CCC(=O)N1CCCC(n2cccn2)C1 (stereo not drawn) | 112.2% |
| Cc1cccc(C(C(=O)NCc2nc(-c3ncccn3)no2)N(C)C)c1 (stereo not drawn) | -6.766% |
| Nc1ccc(CC2COc3ccccc3C2)cn1 (stereo not drawn) | 18.77% |
| O=C(CCN1CCN(c2ccc3nncn3n2)CC1)NC1CCCC1 | 0.1018% |
| Cc1ccc(NCCCNC(=O)C2CCCN(Cc3ccco3)C2)nc1 (stereo not drawn) | -3.633% |
| N#Cc1csc(CN(CC(=O)N2CCCC2)CC2CCCO2)c1 (stereo not drawn) | 4.573% |
| CCS(=O)(=O)N1CCc2c(cccc2NCc2ncc[nH]2)C1 | -10.34% |
| Cc1csc(CN(C)c2cc(C)nc3c(C)c(C)nn23)n1 | 83.18% |
| CCS(=O)(=O)N1CCC(c2nnc(CN3CCCCC3)n2C)CC1 | -11.51% |
| O=C(NCCN1CCOCC1)c1ccn(-c2ccccc2F)n1 | 7.854% |
| Cc1ncsc1C(=O)NCc1ccc(-c2n[nH]cc2C(=O)N(C)C)cc1 | 72.18% |
| CC(C)NC(=O)C1CN(C(=O)c2ccc(F)cc2)CC12CCOCC2 (stereo not drawn) | 19.27% |
| COc1ccccc1CN1C[C@@H](F)[C@@H](OCc2nc3ccccc3[nH]2)C1 | 0.7932% |
| Cc1cnn(CC(C)NCc2csc(-c3cnn(C)c3)n2)c1 (stereo not drawn) | 15.88% |
| CC(CNC(=O)c1cc(-n2cccn2)ccn1)Cn1ccnc1 (stereo not drawn) | -5.602% |
| Cc1ccc(-c2cn[nH]c2C2CCCN(c3ccnc(C)n3)C2)cc1 (stereo not drawn) | -2.431% |
| CCN(CC)[C@@H]1CN(Cc2nccn2C)[C@@H]2CCCO[C@H]12.O=C(O)C(F)(F)F.O=C(O)C(F)(F)F.O=C(O)C(F)(F)F | -9.914% |

| Structure (SMILES) | Percent Effect |
| --- | --- |
| CCOCCn1nc(C)cc1C(=O)N(C)Cc1cccc2ncccc12 | 6.003% |
| O=C(c1ncn2c(C3CCN(CC4CC4)CC3)ccnc12)N1CCCC1 | -17.31% |
| COc1nc(C)c(C(=O)N2CCc3[nH]nc(Cc4ccccc4)c3C2)s1 | 2.938% |
| Cc1ccc(C(=O)NS(=O)(=O)c2cccc3cnccc23)c(=O)[nH]1 | -6.684% |
| c1coc(CNCC2Cn3nncc3CO2)c1 (stereo not drawn) | 91.63% |
| COc1cc(F)ccc1NC(=O)NC(C)C(=O)NC(C)(C)C (stereo not drawn) | -5.015% |
| CC(=O)N1CCC(C)(c2cc(C(=O)NCC(C)(C)C)nc(C)n2)CC1 | 109.7% |
| CC(=O)N1Cc2ccccc2C[C@H]1C(=O)Nc1ccccn1 | -1.208% |
| Cc1ccccc1CSc1nc(N)cc(N2CCOC(C(N)=O)C2)n1 (stereo not drawn) | 17.62% |
| CCCn1ccnc1CN1C[C@@H](CN2CCCN(C)CC2)[C@@H](CO)C1 | 7.413% |
| O=C(C1CC(=O)N(c2ccccc2Br)C1)N1CCN(CC(F)(F)F)CC1 (stereo not drawn) | 5.588% |
| COCC1CCN(S(=O)(=O)N2C[C@@H](C)[C@@](C)(O)C2)CC1 | 1.126% |
| Cn1nccc1-c1nnn2c1COCC(CNC1CCOCC1)C2.O=C(O)C(F)(F)F.O=C(O)C(F)(F)F (stereo not drawn) | 88.78% |
| Cc1nc(COCC2CNCc3nccn3C2)cs1 (stereo not drawn) | 1.667% |
| CCS(=O)(=O)N1CCc2c(CN(C)Cc3ccco3)cncc2C1.Cl.Cl | 0.2646% |
| O=C(Cc1cccs1)N1CCCC(CNS(=O)(=O)Cc2ccccc2)C1 (stereo not drawn) | -8.788% |
| CC(C)N1CCC(NC(=O)NCc2cccnc2)C1 (stereo not drawn) | -0.2987% |
| CSCCC(=O)N1CCN(CC(C)(C)O)CC1 | -39.31% |
| Cc1cc(C)c2[nH]c(=O)c(CN3CCC(O)(CN(C)C)C3)cc2c1 (stereo not drawn) | -2.791% |
| Cc1ncc(-c2ccnc(N3CCCCC3)n2)c(=O)[nH]1 | 2.763% |
| CN1Cc2ccccc2CC1C(=O)N1CCN(CCS(C)(=O)=O)CC1 (stereo not drawn) | 0.38% |
| COC1CCCOC12CCN(C(=O)c1ccc3[nH]nnc3c1)CC2 (stereo not drawn) | 104.9% |
| CC(C)(C)n1cc(C#N)cc1NC(=O)CCNC(=O)c1ccco1 | -15.76% |
| Cc1ccnc(N2CCC(NCCOc3ccccc3)CC2)n1 | -3.135% |
| Cc1ccc(N2CCCC(NCC(=O)NC3CCOCC3)C2)nn1 (stereo not drawn) | 0.2085% |
| CCCNC(=O)CSCc1ccc(S(=O)(=O)N(C)C)o1 | -0.4398% |

| Structure (SMILES) | Percent Effect |
| --- | --- |
| CCc1nc(CN(C(C)=O)C2CCN(CCc3cccs3)C2)no1 (stereo not drawn) | 109.6% |
| O=C1NCCN1C1CCN(CCc2cccs2)CC1 | 3.932% |
| O=C(CCn1cncn1)NCC(c1ccco1)N1CCCC1 (stereo not drawn) | 144.5% |
| O=C(c1n[nH]c2c1CCC2)N1CCCC1c1nc(-c2ccccc2)no1 (stereo not drawn) | 8.692% |
| Cc1noc([C@@]23CCO[C@@H]2CCN(CC2CCOCC2)C3)n1.O=C(O)C(F)(F)F | -22.2% |
| OCCC1CN(c2nc(-c3cccnc3)nc3c2CCNCC3)CCO1 (stereo not drawn) | -11.64% |
| CC1N(C)C(=O)COC12CCN(C(=O)CCc1ccccc1)CC2 (stereo not drawn) | 0.4061% |
| O=C(CC1CCCC1)N1C[C@@H]2CN(Cc3ccoc3)CCO[C@@H]2C1 | -9.792% |
| CN(C)S(=O)(=O)N1CC[C@]2(O)CCN(c3nccs3)C[C@@H]2C1 | -7.348% |
| CCN(CC1CCCO1)S(=O)(=O)c1cc(NC(C)=O)ccc1C (stereo not drawn) | -4.974% |
| Cc1cn2c(n1)C(CNCc1ccc(C)s1)CCC2 (stereo not drawn) | 5.575% |
| NC(=O)CCC(=O)N1CCc2[nH]nc(-c3ccc4c(c3)OCO4)c2C1 | -2.811% |
| CC(C)CS(=O)(=O)CC(=O)N1CCCC1c1noc(C2CC2)n1 (stereo not drawn) | -6.47% |
| O=C(Nc1cccc(C(F)F)c1)N[C@@H]1C=C[C@H](CO)C1 | -9.569% |
| O=C(NC1CC1)C1CN(Cc2ccc3c(c2)OCCO3)CCN1 (stereo not drawn) | -21.08% |
| CCC(=O)NCc1cc(Br)ccc1OC(F)F | -1.176% |
| CC(=O)N1CCCC1c1nnn2cc(NCc3cccnc3)ccc12.O=C(O)C(F)(F)F.O=C(O)C(F)(F)F (stereo not drawn) | 4.094% |
| O=C(NCC1CC1)C1CCC2(CCN(C(=O)c3ccco3)CC2)O1 (stereo not drawn) | 87.87% |
| CN1CCCN(C(=O)c2ccnn2-c2ccc3ccccn23)CC1.O=C(O)C(F)(F)F | 83.85% |
| COC(=O)[C@H]1CN(C(=O)NC(C)C)CCN1C(=O)c1cccs1 | 13.93% |
| O=C(NCC(F)(F)F)C1CCC(=O)N(C2CCCC2)C1 (stereo not drawn) | 11.17% |
| Cn1cnnc1CN1CCC2(CCC(=O)N(Cc3ccccc3)C2)CC1 | -10.98% |
| Cc1noc(C(C)N2CCN(c3ccc(C#N)cn3)CC2)n1 (stereo not drawn) | 146.7% |
| COc1c(C2CCCN2Cc2nnc(C3CC3)o2)c(C)nn1C (stereo not drawn) | -22.17% |
| C=C(C)CN(CC)C(=O)c1cc(Cl)ccc1NS(C)(=O)=O | -12.97% |
| O=C(Cn1ccc2ccc(Cl)cc21)/N=c1\[nH]nc(C2CCCO2)s1 (stereo not drawn) | 134.6% |

| Structure (SMILES) | Percent Effect |
| --- | --- |
| O=C(CCn1cccn1)NS(=O)(=O)N1CCCc2ccccc21 | -12.53% |
| Cc1cc(C(=O)N2CCC(c3nnc(Cn4ccnc4)n3C)CC2)cs1 | 95.2% |
| CCNC(=O)C1CCN(Cn2nc(-c3ccccc3)oc2=O)CC1 | 32.26% |
| CCOCn1cc(NC(=O)C2CCN(S(C)(=O)=O)CC2)cn1 | 105.1% |
| Cc1ccc(NC2CCN(C(=O)CCNc3ncccn3)CC2)nn1 | 111.7% |
| CSCc1noc(Cn2ncn3cccc3c2=O)n1 | 40.19% |
| c1csc(CCC2CCCCN2Cc2noc(C3CC3)n2)c1 (stereo not drawn) | 94.56% |
| Cc1cccnc1[C@H](C)Nc1nc(-c2cccnc2)nc2c1CNC2 | -9.004% |
| OC(CNCCn1cccn1)COc1ccc(F)cc1 (stereo not drawn) | 3.915% |
| O=C(C1CC1)N1CCC(c2nc(-c3ccccc3)n[nH]2)CC1 | -8.829% |
| Cc1nc(N(C)C)nc(NCCc2cnccn2)c1C | 98.55% |
| O=C1NCC2(CCCN(CCc3ccccc3)C2)Oc2ccccc21 (stereo not drawn) | -15.46% |
| Cc1nn(C)c(C)c1S(=O)(=O)NCC(C)(O)c1ccc2c(c1)OCO2 (stereo not drawn) | 12.95% |
| CC1CN(Cc2cccnc2)CCN1c1ccc2nncn2n1 (stereo not drawn) | 111.3% |
| CCCN1CCN(C(=O)c2ccc3ccccc3n2)[C@H]2CS(=O)(=O)C[C@H]21 | 2.901% |
| COc1ccc(S(=O)(=O)N2CCn3nc(C)nc3C2)cc1C | -5.027% |
| CCn1cc(CN2CCCN(C(=O)c3ccccc3C)CC2)cn1 | 154.9% |
| CC(=O)N1CCC(c2noc(C3CCC(=O)N3)n2)CC1 (stereo not drawn) | 120.5% |
| O=C1C(Sc2cnn[nH]2)CCCN1c1ccccc1F (stereo not drawn) | -1.507% |
| Cc1[nH]ccc1C(=O)N1CCCN1C(=O)OC(C)(C)C | -3.846% |
| Cc1csc(CNC(=O)N(C)Cc2ccc([S+](C)[O-])cc2)n1 (stereo not drawn) | -10.57% |
| COCC(=O)N1CCO[C@H]2[C@H](OCc3cccnc3)CC[C@@H]21.O=C(O)C(F)(F)F | -4.337% |
| Cc1nc(-c2ccc(CC(=O)N3CCN(C(=O)C(C)C)CC3)cc2)cs1 | -9.711% |
| O=C1C[C@@H]2CCN(Cc3ccccc3)C[C@@H]2CCN1c1ccccc1 | 1.893% |
| COc1c(CNCCC(=O)Nc2cccc(C)n2)c(C)nn1C | 6.6% |
